Experimental data reported in PubChem BioAssay AID1159580 (chemical genetic matrix, 2015).
In all, about 5,500 compounds went through this assay and about 2,000 (36%) were called active. Inconclusive results (about 18%) are left out. No stated cut-off is given here; in the data, active means normalized growth mostly below about 0.91 (no sharp cut-off); inconclusive means no clear call, values can overlap the other calls; inactive means mostly above about 0.92. This is one part of the list.

Assay: chemical genetic growth profiling, strain panel (AID 1159580);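 further: tested at 20 µM; growth read once vehicle control cultures reached saturation at 30 °C; 1 = growth at the plate median or of vehicle wells; lower values mean less growth of the strain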
Conditions: growth OD

Measured: normalized growth

Cn1c(=O)c2c(ncn2CCCl)n(C)c1=O
inactive: S. cerevisiae deletion strains, locus YAL013W, strain DEP1, active compounds read low 1 | S. cerevisiae deletion strains, locus YBR021W, strain FUR4, active compounds read low 0.995 | S. cerevisiae deletion strains, locus YBR229C, strain ROT2, active compounds read low 0.997 | S. cerevisiae deletion strains, locus YCL029C, strain bik1, active compounds read low 1.03 | S. cerevisiae deletion strains, locus YDL035C, strain GPR1, active compounds read low 1 | S. cerevisiae deletion strains, locus YDL074C, strain BRE1, active compounds read low 0.999 | S. cerevisiae deletion strains, locus YDL101C, strain DUN1, active compounds read low 1.01 | S. cerevisiae deletion strains, locus YDL134C, strain PPH21, active compounds read low 1 | S. cerevisiae deletion strains, locus YDL185W, strain tfp1, active compounds read low 1.01 | S. cerevisiae deletion strains, locus YDL192W, strain arf1, active compounds read low 1.02 | S. cerevisiae deletion strains, locus YDR101C, strain arx1, active compounds read low 0.995 | S. cerevisiae deletion strains, locus YDR150W, strain NUM1, active compounds read low 0.998 | S. cerevisiae deletion strains, locus YDR162C, strain NBP2, active compounds read low 1 | S. cerevisiae deletion strains, locus YDR318W, strain mcm21, active compounds read low 1.02 | S. cerevisiae deletion strains, locus YDR388W, active compounds read low 1.01 | S. cerevisiae deletion strains, locus YDR502C, strain sam2, active compounds read low 1.02 | S. cerevisiae deletion strains, locus YEL061C, strain CIN8, active compounds read low 0.998 | S. cerevisiae deletion strains, locus YER110C, active compounds read low 1.02 | S. cerevisiae deletion strains, locus YER155C, strain BEM2, active compounds read low 0.997 | S. cerevisiae deletion strains, locus YER167W, strain BCK2, active compounds read low 1.01 | S. cerevisiae deletion strains, locus YGL078C, strain dbp3, active compounds read low 1.02 | S. cerevisiae deletion strains, locus YGL086W, strain mad1, active compounds read low 1.01 | S. cerevisiae deletion strains, locus YGL248W, strain PDE1, active compounds read low 1 | S. cerevisiae deletion strains, locus YGR078C, strain PAC10, active compounds read low 0.975 | S. cerevisiae deletion strains, locus YGR135W, strain pre9, active compounds read low 0.995 | S. cerevisiae deletion strains, locus YGR229C, strain SMI1, active compounds read low 0.987 | S. cerevisiae deletion strains, locus YGR252W, strain gcn5, active compounds read low 1.03 | S. cerevisiae deletion strains, locus YHR030C, strain SLT2, active compounds read low 1 | S. cerevisiae deletion strains, locus YHR079C, strain IRE1 (second series), active compounds read low 1.02 | S. cerevisiae deletion strains, locus YHR094C, strain hxt1, active compounds read low 1.01 | S. cerevisiae deletion strains, locus YHR129C, strain ARP1, active compounds read low 1 | S. cerevisiae deletion strains, locus YHR200W, strain rpn10, active compounds read low 1.03 | S. cerevisiae deletion strains, locus YIL066C, strain RNR3, active compounds read low 1.02 | S. cerevisiae deletion strains, locus YIL073C, strain SPO22, active compounds read low 1.08 | S. cerevisiae deletion strains, locus YIL125W, strain kgd1, active compounds read low 1.02 | S. cerevisiae deletion strains, locus YIR030C, strain dcg1, active compounds read low 1.03 | S. cerevisiae deletion strains, locus YJL095W, strain BCK1, active compounds read low 0.992 | S. cerevisiae deletion strains, locus YJL134W, strain LCB3, active compounds read low 1.01 | S. cerevisiae deletion strains, locus YJL168C, strain set2, active compounds read low 1.02 | S. cerevisiae deletion strains, locus YJL187C, strain SWE1 (second series), active compounds read low 1 | S. cerevisiae deletion strains, locus YJR043C, strain POL32, active compounds read low 0.998 | S. cerevisiae deletion strains, locus YJR075W, strain HOC1, active compounds read low 0.987 | S. cerevisiae deletion strains, locus YKL009W, strain mrt4, active compounds read low 1.03 | S. cerevisiae deletion strains, locus YKL068W, active compounds read low 1.02 | S. cerevisiae deletion strains, locus YKL085W, strain MDH1 (second series), active compounds read low 1.01 | S. cerevisiae deletion strains, locus YKL085W, strain MDH1, active compounds read low 1.01 | S. cerevisiae deletion strains, locus YKL190W, strain CNB1, active compounds read low 1 | S. cerevisiae deletion strains, locus YKR001C, strain vps1, active compounds read low 1.01 | S. cerevisiae deletion strains, locus YLR039C, strain RIC1, active compounds read low 1.04 | S. cerevisiae deletion strains, locus YLR058C, strain SHM2, active compounds read low 1.01 | S. cerevisiae deletion strains, locus YLR102C, strain apc9, active compounds read low 1.03 | S. cerevisiae deletion strains, locus YLR262C, strain YPT6, active compounds read low 1.05 | S. cerevisiae deletion strains, locus YLR268W, strain sec22, active compounds read low 0.994 | S. cerevisiae deletion strains, locus YLR330W, strain CHS5, active compounds read low 1.01 | S. cerevisiae deletion strains, locus YLR342W, strain FKS1 (second series), active compounds read low 1.01 | S. cerevisiae deletion strains, locus YLR371W, strain rom2, active compounds read low 1.03 | S. cerevisiae deletion strains, locus YLR418C, strain cdc73, active compounds read low 0.992 | S. cerevisiae deletion strains, locus YML016C, strain PPZ1, active compounds read low 1 | S. cerevisiae deletion strains, locus YML032C, strain rad52, active compounds read low 1.03 | S. cerevisiae deletion strains, locus YML124C, strain tub3, active compounds read low 1.02 | S. cerevisiae deletion strains, locus YMR078C, strain ctf18, active compounds read low 1.02 | S. cerevisiae deletion strains, locus YMR223W, strain ubp8, active compounds read low 1.04 | S. cerevisiae deletion strains, locus YMR263W, strain SAP30, active compounds read low 0.995 | S. cerevisiae deletion strains, locus YMR307W, strain GAS1, active compounds read low 0.996 | S. cerevisiae deletion strains, locus YNL067W, strain RPL9B, active compounds read low 1.01 | S. cerevisiae deletion strains, locus YNL128W, strain TEP1, active compounds read low 0.999 | S. cerevisiae deletion strains, locus YNL153C, strain GIM3, active compounds read low 0.988 | S. cerevisiae deletion strains, locus YNL233W, strain BNI4, active compounds read low 0.994 | S. cerevisiae deletion strains, locus YNL250W, strain rad50, active compounds read low 1.04 | S. cerevisiae deletion strains, locus YNL271C, strain bni1, active compounds read low 1.02 | S. cerevisiae deletion strains, locus YNL298W, strain CLA4, active compounds read low 1.03 | S. cerevisiae deletion strains, locus YNL307C, strain MCK1, active compounds read low 1.03 | S. cerevisiae deletion strains, locus YNL322C, strain KRE1, active compounds read low 1 | S. cerevisiae deletion strains, locus YNR052C, strain pop2, active compounds read low 1.04 | S. cerevisiae deletion strains, locus YOL006C, strain TOP1, active compounds read low 1.03 | S. cerevisiae deletion strains, locus YOL012C, strain htz1 0.951 | S. cerevisiae deletion strains, locus YOL147C, strain pex11, active compounds read low 1.01 | S. cerevisiae deletion strains, locus YOR061W, strain CKA2, active compounds read low 1.01 | S. cerevisiae deletion strains, locus YOR069W, strain VPS5, active compounds read low 1 | S. cerevisiae deletion strains, locus YOR136W, strain idh2, active compounds read low 1.02 | S. cerevisiae deletion strains, locus YOR144C, strain elg1, active compounds read low 1.01 | S. cerevisiae deletion strains, locus YOR184W, strain ser1, active compounds read low 1.03 | S. cerevisiae deletion strains, locus YOR316C, strain cot1, active compounds read low 1.02 | S. cerevisiae deletion strains, locus YPL055C, strain LGE1, active compounds read low 0.999 | S. cerevisiae deletion strains, locus YPL241C, strain CIN2, active compounds read low 1 | S. cerevisiae deletion strains, locus YPR119W, strain clb2, active compounds read low 1.01 | S. cerevisiae deletion strains, locus YPR141C, strain kar3, active compounds read low 1.02 | S. cerevisiae deletion strains, locus YPR163C, strain tif3, active compounds read low 1.01 | S. cerevisiae deletion strains, locus YPR167C, strain met16, active compounds read low 1.02 | S. cerevisiae deletion strains, strain wtn01, active compounds read low 0.997 | S. cerevisiae strains, strain wild type, active compounds read low 1
